Out of some 5,500 compounds screened, about 2,000 (36%) were called active. Inconclusive results (about 18%) are left out. Rule as the data show it: active = normalized growth mostly below about 0.91 (no sharp cut-off); inconclusive = no clear call, values can overlap the other calls; inactive = mostly above about 0.92. Some of the results follow.
Assay: chemical genetic growth profiling, strain panel (AID 1159580);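 also: tested at 20 µM; growth read once vehicle control cultures reached saturation at 30 °C; 1 = growth at the plate median or of vehicle wells; lower values mean less growth of the strain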
Settings: S. cerevisiae deletion strains, growth OD

Measured: normalized growth

CCN1C[C@]2(OC(=O)c3ccccc3NC(C)=O)CCC(OC)[C@]34C1[C@H](CC23)[C@@]1(O)CC(OC)[C@H]2CC4C1(O)[C@H]2OC (stereo not given in full)
inactive: locus YAL021C, strain ccr4, stronger effect = lower value 0.966 | locus YAL026C, strain drs2, stronger effect = lower value 0.981 | locus YAL030W, strain snc1, stronger effect = lower value 0.977 | locus YBL061C, strain skt5, stronger effect = lower value 0.971 | locus YBR009C, strain hhf1, stronger effect = lower value 0.985 | locus YBR023C, strain chs3, stronger effect = lower value 0.977 | locus YBR171W, strain sec66, stronger effect = lower value 0.96 | locus YBR231C, strain swc5, stronger effect = lower value 0.972 | locus YBR279W, strain paf1, stronger effect = lower value 0.979 | locus YCL011C, strain gbp2, stronger effect = lower value 0.947 | locus YCL016C, strain dcc1, stronger effect = lower value 0.971 | locus YCL061C, strain MRC1, stronger effect = lower value 1 | locus YCL069W, strain vba3, stronger effect = lower value 0.955 | locus YCR088W, strain abp1, stronger effect = lower value 0.946 | locus YDL005C, strain med2, stronger effect = lower value 0.948 | locus YDL040C, strain nat1, stronger effect = lower value 0.969 | locus YDR001C, strain nth1, stronger effect = lower value 0.977 | locus YDR069C, strain doa4, stronger effect = lower value 0.953 | locus YDR137W, strain rgp1, stronger effect = lower value 1.02 | locus YDR159W, strain sac3, stronger effect = lower value 0.979 | locus YDR195W, strain ref2 0.963 | locus YDR297W, strain sur2, stronger effect = lower value 0.967 | locus YDR334W, strain swr1, stronger effect = lower value 0.974 | locus YDR335W, strain msn5, stronger effect = lower value 0.958 | locus YDR392W, strain spt3, stronger effect = lower value 0.921 | locus YEL003W, strain gim4, stronger effect = lower value 0.98 | locus YEL037C, strain rad23, stronger effect = lower value 0.958 | locus YEL061C, strain CIN8 (second series), stronger effect = lower value 0.963 | locus YER015W, strain faa2, stronger effect = lower value 0.974 | locus YER016W, strain bim1, stronger effect = lower value 0.979 | locus YER111C, strain swi4, stronger effect = lower value 0.986 | locus YER155C, strain BEM2 (second series), stronger effect = lower value 0.974 | locus YFR010W, strain ubp6, stronger effect = lower value 0.975 | locus YGL167C, strain pmr1, stronger effect = lower value 0.974 | locus YGL173C, strain kem1, stronger effect = lower value 0.972 | locus YGL227W, strain vid30, stronger effect = lower value 0.956 | locus YGL240W, strain doc1, stronger effect = lower value 0.973 | locus YGL253W, strain hxk2, stronger effect = lower value 0.963 | locus YHR013C, strain ard1, stronger effect = lower value 0.969 | locus YHR027C, strain rpn1, stronger effect = lower value 0.992 | locus YHR030C, strain SLT2, stronger effect = lower value 0.976 | locus YHR079C, strain IRE1, stronger effect = lower value 0.98 | locus YHR142W, strain chs7, stronger effect = lower value 0.95 | locus YJL092W, strain hpr5, stronger effect = lower value 0.953 | locus YJL095W, strain BCK1 (second series), stronger effect = lower value 0.974 | locus YJL095W, strain BCK1, stronger effect = lower value 0.97 | locus YJL115W, strain asf1, stronger effect = lower value 0.973 | locus YJL129C, strain trk1, stronger effect = lower value 0.961 | locus YJL154C, strain vps35, stronger effect = lower value 0.952 | locus YJL164C, strain tpk1, stronger effect = lower value 0.983 | locus YJL166W, strain qcr8, stronger effect = lower value 0.979 | locus YJL187C, strain SWE1, stronger effect = lower value 0.987 | locus YJR066W, strain TOR1, stronger effect = lower value 0.975 | locus YKL160W, strain elf1, stronger effect = lower value 0.979 | locus YKR026C, strain gcn3, stronger effect = lower value 0.975 | locus YKR091W, strain srl3, stronger effect = lower value 0.979 | locus YLL001W, strain dnm1, stronger effect = lower value 0.993 | locus YLL026W, stronger effect = lower value 0.984 | locus YLL041C, strain sdh2, stronger effect = lower value 0.978 | locus YLR027C, strain aat2, stronger effect = lower value 0.967 | locus YLR113W, strain HOG1, stronger effect = lower value 0.969 | locus YLR221C, strain rsa3, stronger effect = lower value 0.976 | locus YLR258W, strain gsy2, stronger effect = lower value 0.974 | locus YLR262C, strain YPT6 (second series), stronger effect = lower value 1.04 | locus YLR320W, strain mms22, stronger effect = lower value 0.983 | locus YLR342W, strain FKS1, stronger effect = lower value 0.961 | locus YLR357W, strain rsc2, stronger effect = lower value 0.945 | locus YLR370C, strain arc18, stronger effect = lower value 0.973 | locus YLR384C, strain iki3, stronger effect = lower value 0.959 | locus YML120C, strain ndi1, stronger effect = lower value 0.974 | locus YMR058W, strain fet3, stronger effect = lower value 0.989 | locus YMR125W, strain sto1, stronger effect = lower value 0.953 | locus YMR129W, stronger effect = lower value 0.98 | locus YMR205C, strain PFK2, stronger effect = lower value 0.993 | locus YMR231W, strain pep5, stronger effect = lower value 0.953 | locus YNL071W, strain lat1, stronger effect = lower value 0.956 | locus YNL183C, strain NPR1, stronger effect = lower value 0.905 | locus YNL209W, strain ssb2, stronger effect = lower value 0.974 | locus YNL248C, strain rpa49, stronger effect = lower value 0.98 | locus YNL322C, strain KRE1 (second series), stronger effect = lower value 0.972 | locus YNR049C, strain mso1, stronger effect = lower value 0.979 | locus YOR001W, strain rrp6, stronger effect = lower value 0.961 | locus YOR070C, strain gyp1, stronger effect = lower value 0.964 | locus YOR080W, strain dia2, stronger effect = lower value 0.97 | locus YOR083W, strain WHI5, stronger effect = lower value 0.973 | locus YOR106W, strain vam3, stronger effect = lower value 0.959 | locus YOR231W, strain MKK1, stronger effect = lower value 0.978 | locus YOR265W, strain rbl2, stronger effect = lower value 0.982 | locus YOR270C, strain vph1, stronger effect = lower value 0.975 | locus YOR290C, strain snf2, stronger effect = lower value 0.986 | locus YPL051W, strain arl3, stronger effect = lower value 0.979 | locus YPL078C, strain atp4, stronger effect = lower value 0.971 | locus YPL106C, strain sse1, stronger effect = lower value 0.923 | locus YPL240C, strain hsp82, stronger effect = lower value 0.963 | locus YPL256C, strain CLN2, stronger effect = lower value 0.956
